Only some compounds are listed: those with a hit (about 4.5% of all), similar ones and a draw of the others.
SKKanGAS inh: blocks kanamycin growth of S. pyogenes SKKanGAS strain; BacTiter-Glo, 6 h; inhibition, % at 7.5 µM; 300,000 compounds, 1.3% hits;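 active = mean replicate score, as percent of positive control median, at least 50; inconclusive = mean below 50 but one replicate at or above 50; inactive = mean and every replicate below 50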;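 note: strain carries kanamycin resistance gene driven by streptokinase promoter and grows in 40 µg/ml kanamycin; loss of luminescence reflects streptokinase promoter inhibition or plain growth inhibition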
NLRP3 yeast inh: blocks the NALP3 inflammasome reconstituted in yeast | inhibition, % at 10 µM | 330,000 compounds, 0.39% hits | Yeast reconstituted NLRP3/ASC/caspase-1, beta-gal luminescence, 24 h;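 active = inhibition of 50% or more; inactive = inhibition below 50%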
tim23-1 inh: growth inhibitors of tim23-1 mutant yeast; AID 463212; 330,000 compounds, 1.3% hits; S. cerevisiae tim23-1 growth, BacTiter-Glo luminescence, 24 h; inhibition, % at 20 µM;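 active = growth inhibition of the mutant yeast at or above 50%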;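 note: temperature-sensitive mutant grown at 25 °C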
TIM10 inh: inhibits growth of TIM10 yeast strain; S. cerevisiae TIM10 strain growth, BacTiter-Glo luminescence, 24 h; inhibition, % at 10 µM; 330,000 compounds, 1.4% hits; AID 463195;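 active = inhibition of 40% or more at the single tested concentration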;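 note: wild-type TIM10 isogenic control strain grown at permissive 25 °C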
PfHsp90 set2: inhibits growth of yeast expressing Plasmodium falciparum Hsp90; AID 504621; 310,000 compounds, 0.32% hits; S. cerevisiae expressing PfHsp90, BacTiter-Glo ATP, 48 h; yeast lacking PDR1 and PDR3 efflux regulators; inhibition, % at 9.4 µM;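 active = every replicate shows inhibition above about 80%, whatever the replicate mean, limit read from the data; inconclusive = mean inhibition reaches the set limit but some replicate falls short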
tim10-1 inh: growth inhibitors of tim10-1 mutant yeast. S. cerevisiae tim10-1 ts strain growth, BacTiter-Glo, 24 h. inhibition, % at 20 µM. 330,000 compounds, 2.2% hits;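 active = inhibition of at least 40%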;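 note: mutant grown at 25 °C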
tim10-1 confirm: tim10-1 yeast growth inhibition, confirmed. shares compounds with tim10-1 inh. S. cerevisiae tim10-1 ts strain growth, BacTiter-Glo, 24 h. inhibition, % at 20 µM. 7,400 compounds, 56% hits. AID 463213;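 active = inhibition of yeast growth at or above a set limit in either of two repeat tests at 20 µM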;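 note: tim10-1 mutant grown at permissive 25 °C to find synthetic lethal compounds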
tim10 confirm: TIM10 yeast growth inhibition, confirmed; inhibition, % at 10 µM; AID 463215; S. cerevisiae tim10 strain growth, BacTiter-Glo luminescence, 24 h; shares compounds with TIM10 inh; 4,600 compounds, 63% hits;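 active = inhibition of yeast growth at or above a set limit in either of two replicates at 10 µM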; note: this counterscreen used the strain with wild-type TIM10
tim23-1 conf: confirmation of tim23-1 mutant yeast growth inhibitors. shares compounds with tim23-1 inh. S. cerevisiae tim23-1 growth, BacTiter-Glo luminescence, 24 h. inhibition, % at 20 µM. 4,400 compounds, 83% hits;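 active = inhibition above about 39% in either of two replicate wells at 20 µM, limit read from the data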;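 note: temperature-sensitive tim23-1 mutant grown at 25 °C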
Large screens that a line does not name were inactive (follow-up assays come after a bar, where shown).

COc1cc(NC(=O)c2ccc(S(=O)(=O)N(C)c3ccccc3OC)cc2)cc(OC)c1	none (no result: SKKanGAS inh)
c1csc(-c2csc3nc(CN4CCOCC4)nc(NCc4ccc5c(c4)OCO5)c23)c1	SKKanGAS inh 57, tim23-1 inh 54, TIM10 inh 47, tim10-1 inh 46 | tim10-1 confirm 38 | tim10 confirm 38 | tim23-1 conf 51
NNC(=O)c1[nH]c(-c2ccccc2)cc1-c1ccccc1	tim23-1 inh 53, TIM10 inh 41, tim10-1 inh 57 | tim10-1 confirm 44 | tim10 confirm inactive | tim23-1 conf 46
CCOC(=O)c1sc(=NC(=O)c2c(F)cccc2F)n(C)c1C	tim23-1 inh 56, TIM10 inh 47, tim10-1 inh 43 | tim10-1 confirm inactive | tim10 confirm 46 | tim23-1 conf 76
CC(=O)Nc1sc2c(c1C#N)CCCC2	none (no result: PfHsp90 set2)
CS(=O)c1nc(-c2ccc(Br)cc2)cc(-c2ccccc2)c1C#N (configuration not stated)	tim23-1 inh 68, tim10-1 inh 41 | tim10-1 confirm 46 | tim23-1 conf 60
C[C@@]12CCC=C[C@H]1[C@H](c1ccccc1Br)N(Cc1ccccc1)C2=O	tim23-1 inh 63, TIM10 inh 40, tim10-1 inh 43 (no result: SKKanGAS inh, NLRP3 yeast inh) | tim10-1 confirm 51 | tim10 confirm 48 | tim23-1 conf 55
CCOc1ccc(-c2[nH]ncc2Oc2ccccc2OC)c(O)c1	none
CCCCNC(=O)c1cccc(S(=O)(=O)N2CC3(C)CC2CC(C)(C)C3)c1 (configuration not stated)	tim23-1 inh 59, tim10-1 inh 50 (no result: SKKanGAS inh) | tim10-1 confirm 48 | tim23-1 conf 54
CCC(C)(C)c1ccc(OCCCC[n+]2ccc(C)cc2)c(C(C)(C)CC)c1	tim23-1 inh 60, tim10-1 inh 42 (no result: PfHsp90 set2) | tim10-1 confirm inactive | tim23-1 conf 39
Cn1ccc2cc(-c3ccc4ncnc(NCc5cccs5)c4c3)ccc21	none (no result: SKKanGAS inh)
CC(C)CC(=O)O/N=C1\C(=O)N(c2ccccc2)c2ccccc21	tim23-1 inh 54, TIM10 inh 50, tim10-1 inh 63 | tim10-1 confirm 59 | tim10 confirm 74 | tim23-1 conf 62
Cc1ccccc1NC(NC(=O)c1cccs1)C(Cl)(Cl)Cl (configuration not stated)	TIM10 inh 47, tim10-1 inh 43 | tim10-1 confirm 49 | tim10 confirm 51
Cc1ccc(C(=O)Nc2cccc(NC(=O)c3cccs3)c2)c(C)c1	tim23-1 inh 53, tim10-1 inh 47 | tim10-1 confirm 36 | tim23-1 conf 50
Cc1nn(CC(=O)c2ccc3c(c2)OCCO3)c(=O)c(C#N)c1C	none (no result: SKKanGAS inh)
CC(=O)c1ccc(Nc2nc(=O)c3cccnc3s2)cc1	none
O=C(NC(=S)N1CCc2ccccc21)c1ccc(Br)o1	tim23-1 inh 64, TIM10 inh 67, tim10-1 inh 62 (no result: PfHsp90 set2) | tim10-1 confirm 56 | tim10 confirm 57 | tim23-1 conf 66
Cc1cc[n+](CC[n+]2ccc(C)cc2)cc1	none
C=CCOc1ccc(C(c2c(C)n(C)n(-c3ccccc3)c2=O)c2c(C)n(C)n(-c3ccccc3)c2=O)cc1	none
CN1CCN(S(=O)(=O)c2ccc3ccccc3c2)CC1	none
N#CC(Cc1ccccc1)(Cc1ccccc1)C(=O)NN	none
CC(=O)Nc1nc2c(s1)CCc1ccccc1-2	none
FC(F)C(F)(F)c1cc(-c2ccc(Cl)cc2)n[nH]1	tim23-1 inh 52.3, tim10-1 inh 51.5 (no result: PfHsp90 set2) | tim10-1 confirm 41.8 | tim23-1 conf 41.5
CCC(C)c1ccccc1NC(=O)COc1ccc(-n2cnnn2)cc1 (configuration not stated)	none (no result: SKKanGAS inh, PfHsp90 set2)
O=C(NCCc1ccccc1)/C(=C\c1cccc([N+](=O)[O-])c1)NC(=O)c1ccco1	none
c1ccc(CN2CCC(N3CCN(Cc4ccc5c(c4)OCO5)CC3)CC2)cc1	none
CCC1Oc2ccccc2N(CC(=O)NCC2CCCO2)C1=O (configuration not stated)	none
Clc1ccc(CSc2nccn2Cc2ccccc2)cc1	SKKanGAS inh inconclusive, tim23-1 inh 51, TIM10 inh 60, tim10-1 inh 48 (no result: PfHsp90 set2) | tim10-1 confirm 44 | tim10 confirm 44 | tim23-1 conf 54
O=C(NNc1nc2ccc(Cl)cc2s1)c1cc(-c2cccs2)nc2ccccc12	SKKanGAS inh 88, tim23-1 inh 52, PfHsp90 set2 103, tim10-1 inh 50 | tim10-1 confirm 35 | tim23-1 conf 54
CS(=O)(=O)c1nc(-c2ccc(Br)cc2)cc(-c2ccccc2)c1C#N	none
C=C(C)CSc1nnc2n(C)c(=O)c3c4c(sc3n12)CCC4	tim23-1 inh 53.3, tim10-1 inh 46.0 (no result: PfHsp90 set2) | tim10-1 confirm inactive | tim23-1 conf 54.2
Cc1ccc(NC(=O)N2CCCC2C(=O)Nc2c(C)cc(C)cc2C)cc1 (configuration not stated)	none
Cc1ccc(NC(=O)CSC(N)=O)cc1Cl	none
O=C1CC(=Nc2ccccc2)NN1c1ccccc1	tim23-1 inh 58.5, TIM10 inh 49.1, tim10-1 inh 55.1 (no result: PfHsp90 set2) | tim10-1 confirm 45.2 | tim10 confirm 44.0 | tim23-1 conf 75.8
O=C(Nc1nc2c(ccc3ccccc32)s1)c1ccco1	tim23-1 inh 57, TIM10 inh 66, tim10-1 inh 51 | tim10-1 confirm 52 | tim10 confirm 62 | tim23-1 conf 75
CCCCOC(=O)c1ccc(NC(=O)c2nn(C)cc2Br)cc1	tim23-1 inh 55, TIM10 inh 48, tim10-1 inh 52 (no result: PfHsp90 set2) | tim10-1 confirm 50 | tim10 confirm 41 | tim23-1 conf 67
Cc1cc(C)c2cc(C=O)c(Cl)nc2c1	tim23-1 inh 67, TIM10 inh 51, tim10-1 inh 45 (no result: SKKanGAS inh) | tim10-1 confirm 40 | tim10 confirm 32 | tim23-1 conf 78
